# Assay outcomes as filed in PubChem.
# B2AR arrestin = qHTS assay of beta-arrestin-biased ligands of beta2-adrenergic receptor; Beta-2 adrenergic receptor (Homo sapiens), P07550; beta-arrestin recruitment to beta2AR, cell-based reporter; Potency, µM (highest dose often 46.1 µM), most hits filed as activators; hit rate 0.02% among 330,000; also: nearly all actives have a fitted effect of over 65% in size
# Target sequence (P07550 whole entry, looked up): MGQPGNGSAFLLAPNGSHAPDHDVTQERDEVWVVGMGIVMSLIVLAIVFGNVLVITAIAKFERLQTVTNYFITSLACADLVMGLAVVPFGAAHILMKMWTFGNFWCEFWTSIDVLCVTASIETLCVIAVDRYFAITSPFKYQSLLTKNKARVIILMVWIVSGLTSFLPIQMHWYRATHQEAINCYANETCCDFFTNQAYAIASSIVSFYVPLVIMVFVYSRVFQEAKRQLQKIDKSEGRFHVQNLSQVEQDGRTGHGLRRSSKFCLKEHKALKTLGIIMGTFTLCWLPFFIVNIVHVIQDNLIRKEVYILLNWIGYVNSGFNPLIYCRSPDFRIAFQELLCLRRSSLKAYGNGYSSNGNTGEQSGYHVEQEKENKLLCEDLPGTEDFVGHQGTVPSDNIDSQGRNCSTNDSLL
# VP16 counter = VP16 counterscreen qHTS for inhibitors of ROR gamma transcriptional activity | Potency, µM (highest dose often 53.6 µM), actives largely listed as inhibitors | AID 2546, 2010 | Drosophila S2 Gal4-VP16 UAS-luciferase, luminescence, 20 h | hit rate 3.5% among 310,000;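 also: Gal4-VP16 expression switched on by copper sulfate through the metallothionein promoter; nearly all actives have a fitted effect of over 50% in size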
# RORgamma inh = qHTS for inhibitors of ROR gamma transcriptional activity | hit rate 5.4% among 310,000 | Potency, µM (series often up to 53.6 µM), actives largely listed as inhibitors | AID 2551, 2010 | Drosophila S2 Gal4-RORgamma UAS-luciferase reporter, 20 h; also: nearly all actives have a fitted effect of over 60% in size
#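 Compounds are pin-transferred onto Drosophila Schneider cells expressing a copper-inducible Gal4–ROR gamma transactivation domain fusion. After 1 hr, copper sulfate is added to 700 uM final; luciferase is read 20 hr later.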
# NPSR antagonist = qHTS Assay for Antagonists of the Neuropeptide S Receptor: cAMP Signal Transduction. CHO-NPSR cells, cAMP TR-FRET, antagonist mode. Potency, µM (doses to about 38.3 µM), most hits filed as inhibitors. hit rate 1% among 220,000; also: nearly all actives have a fitted effect of over 50% in size
# Numbers stand for hits; . = inactive; ? = inconclusive; / = not tested or not shown; [ ] = dose if it differs, or a comment. Rows were chosen to be rich in hits. Some 5.7% of all compounds tested hit in one or more screens of this group. Calls follow the shape of the dose curve; as a rule, active = well fitted curve in the direction sought with a large enough effect; inconclusive = small, poorly fitted or top-dose-only effect, or another doubt; inactive = no such curve, though single readings can be large; an effect the other way counts as inactive or inconclusive.
SMILES,B2AR arrestin,VP16 counter,RORgamma inh,NPSR antagonist
O=C(Nc1ccccc1N1CCOCC1)c1ccc(N2CCCC2=O)cc1,.,/,/,/
COc1ccc(N2CCC(CNC(=O)Nc3ccc(OC)cc3OC)C2)cc1 (centres undefined),.,.,.,?
O=C(Cc1csc(Nc2nc(=S)[nH]c3ccccc23)n1)N1CCN(c2cccc(Cl)c2)CC1,.,5µM,1µM,.
CCC(=O)O[C@@H](OP(=O)(CCCCc1ccccc1)CC(=O)N1C[C@H](C2CCCCC2)C[C@H]1C(=O)O)C(C)C (some centres undefined),/,.,.,/
COc1ccc(C2CC(c3ccccc3)n3nc(NC(=O)c4cccs4)nc3N2)cc1 (centres undefined),.,5µM,3.5µM,?
COc1cccc2oc(-c3ccccc3)cc(=O)c12,/,?,11.2µM,/
CC(C)C[C@H](NC(=O)c1nc[nH]c1C(=O)NCC(=O)OC(C)(C)C)C(=O)OC(C)(C)C,.,?,7.1µM,.
Cc1ccc(C(=O)Nc2ccccc2C(=O)Nc2ccccn2)cc1Cl,.,16µM,?,/
COc1ccccc1C1CC(c2cccc(NS(C)(=O)=O)c2)=NN1S(=O)(=O)c1ccccc1 (centres undefined),.,/,/,/
CCOc1ccc2c(c1)ncn2Cc1ccccc1,.,.,11µM,.
COc1ccc(OC)c(Nc2nc(=O)c3cccnc3s2)c1,.,3.16µM,4.47µM,.
COc1ccc(CNC(=O)Nc2cccc3ccccc23)cc1,.,?,.,.
CS(=O)(=O)N1CCC2(CC1)CN(Cc1nccs1)C2,/,.,.,/
CCCNC(=O)c1cc(S(=O)(=O)N2CCc3ccccc32)cn1C,.,14µM,?,/
COc1cc(SC)ccc1C(=O)Nc1cc(C)c(OCC(=O)N2CCOCC2)c(C)c1,.,.,.,/
Cc1cc(C(=O)Nc2nc3ccc(Cl)cc3s2)nn1C,.,.,?,.
Cc1ccc(S(=O)(=O)Nc2ccc3nc(C)sc3c2)cc1,.,?,?,.
CCn1nc(C)c(CNC(=O)c2ccc(OC3CCN(Cc4ccccn4)CC3)cc2)c1C,.,7.1µM,.,/
CC(=O)O[C@@H]1C(=O)[C@@]2(C)[C@H](O)C[C@H]3OC[C@]3(OC(C)=O)[C@@H]2[C@H](OC(=O)c2ccccc2)[C@@]2(O)C[C@H](OC(=O)[C@@H](O)[C@@H](NC(=O)c3ccccc3)c3ccccc3)C(C)=C1C2(C)C (stereo in doubt),/,.,?,/
O=C(N/N=C/c1sc(N2CCOCC2)nc1-c1ccccc1)c1ccccc1Cl,.,.,.,.
CCCOCC(O)CC(Cc1ccccc1)C(=O)NN (centres undefined),.,.,.,.
CCOC(=O)C1(CCc2ccccc2)CCN(Cc2nccn2CC)CC1,.,11µM,7.1µM,.
CC(C(=O)O)c1ccc(N2Cc3ccccc3C2=O)cc1 (centres undefined),.,4µM,1.8µM,.
COc1cccc(-c2coc3cc4oc(=O)c(CCC(=O)O)c(C)c4cc23)c1,.,13µM,.,/
O=C(NC(=S)Nc1ccc(N2CCOCC2)cc1)c1ccco1,.,.,?,.
SMILES,B2AR arrestin,VP16 counter,RORgamma inh,NPSR antagonist
CCCCc1ccc(S(=O)(=O)NNC(=S)NCc2ccco2)cc1,.,?,8.91µM,.
CC(C)(C)NC(=S)NCCc1ccccc1,.,7.1µM,6.3µM,.
CCOc1ccc(C(=O)CCC(=O)O)cc1,.,.,.,.
CN(CC(=O)Nc1ccc(Cl)c(C(F)(F)F)c1)C(=O)c1cccc(N2C(=O)CCC2=O)c1,.,/,/,/
CC(=O)Nc1ccc(/C=N/Nc2nc3ccccc3[nH]2)cc1,.,.,?,.
CNc1cc(C)nc(N2CCOCC2)n1,.,.,.,.
CCc1ccc(NC(=O)CN(N=Nc2nonc2C)c2nonc2C)cc1,.,?,4µM,.
COc1ccc(Cl)cc1/C=N/NC(=O)c1c(-c2ccccc2)noc1C,.,.,?,/
NC(=O)c1ccccc1NC(=O)/C=C/C(=O)O,.,.,.,.
O=C(O)C/C(=C\c1cc2c(cc1Br)OCO2)c1nc2ccccc2s1,.,.,.,/
